Among the data in PubChem BioAssay (NCI) are growth values, retold here.

The panel holds about 83,000 compounds, 20% with a hit somewhere; the sample as a whole holds those more often.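 Growth was measured after 48 h exposure to one concentration of compound in 96-well plates. Values under 10 count as active.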 Unmarked numbers belong to inactive results. Active and inactive are the calls of the source.

Among the test systems are SK-MEL-2 melanoma; EKVX NSCLC; SN12C renal; UO-31 renal; TK-10 renal; ACHN renal; CAKI-1 renal; A498 renal; CCRF-CEM leukemia; MOLT-4 leukemia; SR leukemia; RPMI-8226 leukemia; OVCAR-8 ovarian; OVCAR-5 ovarian; OVCAR-4 ovarian; SK-OV-3 ovarian; IGROV1 ovarian; OVCAR-3 ovarian; HS 578T breast; NCI/ADR-RES ovarian.
Holding throughout (experiment): NCI-60 one-dose screen, 48 h (100 = growth as untreated, 0 = no growth, -100 = all killed)
Details in all cases: 10 µM unless noted

As to `O=C1c2c(c3c4cccnc4[nH]c3c3ccc4ccccc4c23)C(=O)N1O`, the growth was 91% in the test on SK-MEL-2 melanoma; 97.7% with EKVX NSCLC; 26.5% with SN12C renal; 57.6% in the test on UO-31 renal; 133% with TK-10 renal; 45% in the test on ACHN renal. The growth was 47% in the test with CAKI-1 renal; 84.7% in the test on A498 renal; 15.3% in the test with CCRF-CEM leukemia; 6.42% (active) with MOLT-4 leukemia; 17.8% in the test on SR leukemia; 16% in the test with RPMI-8226 leukemia. The growth was 46% in the test with OVCAR-8 ovarian; 110% with OVCAR-5 ovarian; 53.8% with OVCAR-4 ovarian; 75.5% with SK-OV-3 ovarian; 38% in the test on IGROV1 ovarian; 14.4% with OVCAR-3 ovarian. For the same molecule, the growth was 70.9% with HS 578T breast and 94.3% in the test with NCI/ADR-RES ovarian.
Turning to `Cc1ccc(OCCOCCOCCOCCOc2ccc(C)n(O)c2=S)c(=S)n1O`, the growth is 12.1% in the test on SK-MEL-2 melanoma; 17.3% in the test with EKVX NSCLC; 13.1% in the test on SN12C renal; -1.11% (active) in the test with UO-31 renal; 33.3% in the test on TK-10 renal; 12.7% in the test on ACHN renal. Also, the growth in the test with CAKI-1 renal is 8.11% (active); in the test with A498 renal, 29.6%; in the test with CCRF-CEM leukemia it was 1.1% (active); in the test on MOLT-4 leukemia it was 6.72% (active); in the test on SR leukemia it was 6.36% (active); in the test on RPMI-8226 leukemia, 13.4%. Moreover, the growth in the test on OVCAR-8 ovarian is 9.37% (active); in the test with OVCAR-5 ovarian, 39.1%; with OVCAR-4 ovarian, 24.4%; in the test with SK-OV-3 ovarian, 0.0112% (active); in the test with IGROV1 ovarian, 30.9%; in the test on OVCAR-3 ovarian, 25%. Besides, the values for the growth in the test with HS 578T breast and in the test on NCI/ADR-RES ovarian were 44% and 1.43% (active), respectively.
Take `N#CC1=C(N)Oc2c(ccc3ccccc23)C1c1cc2ccccc2n2nnnc12` (stereo not given): the growth is 12% with SK-MEL-2 melanoma; 52.1% in the test on EKVX NSCLC; 27.3% in the test with SN12C renal; 25.9% with UO-31 renal; 37.3% in the test on TK-10 renal; 22.7% in the test on ACHN renal. Moreover, the growth with CAKI-1 renal is 31.6%; with A498 renal, -2.46% (active); in the test on CCRF-CEM leukemia, -5.43% (active); with MOLT-4 leukemia, 10.6%; in the test with SR leukemia it was 3.88% (active); with RPMI-8226 leukemia, -8.74% (active). Moreover, the growth with OVCAR-8 ovarian was 26.6%; in the test on OVCAR-5 ovarian, 39.4%; with OVCAR-4 ovarian, 65%; in the test with SK-OV-3 ovarian it was 12.5%; in the test on IGROV1 ovarian, 33.3%; with OVCAR-3 ovarian, -20.7% (active). Besides, the values for the growth in the test on HS 578T breast and with NCI/ADR-RES ovarian were 17.7% and 0.93% (active), respectively.
With `COc1cc(CNC(=O)CCCC/C=C/C(C)C)ccc1OCc1cn(-c2ccc(C(F)(F)F)cc2)nn1`, the growth in the test on SK-MEL-2 melanoma was 95.1%; in the test on EKVX NSCLC, 88.3%; with SN12C renal, 20.5%; in the test on UO-31 renal, 70.5%; in the test on TK-10 renal, 92.8%; with ACHN renal, 90.2%. Moreover, the growth is 80.4% in the test with CAKI-1 renal; 85.8% in the test on A498 renal; 68.8% in the test on CCRF-CEM leukemia; 80.3% in the test with MOLT-4 leukemia; 70.4% in the test with SR leukemia; 53.4% in the test with RPMI-8226 leukemia. Also, the growth in the test on OVCAR-8 ovarian is 41.1%; in the test on OVCAR-5 ovarian, 96.6%; in the test on OVCAR-4 ovarian, 98.6%; in the test with SK-OV-3 ovarian, 91.3%; in the test on IGROV1 ovarian, 58.7%; in the test with OVCAR-3 ovarian, 107%. The growth with HS 578T breast is 80.4%; with NCI/ADR-RES ovarian it was 48.2%.
`Nc1ccc(N)c2c1C(=O)c1cccc([N+](=O)[O-])c1C2=O`: the growth in the test with SK-MEL-2 melanoma is 53.7%; in the test with EKVX NSCLC, 38.2%; in the test with SN12C renal, 25.9%; in the test on UO-31 renal, 33.4%; in the test with TK-10 renal it was 45.3%; in the test with ACHN renal, 15.9%. Moreover, the growth in the test on CAKI-1 renal was 5.03% (active); with A498 renal, -73.8% (active); in the test on CCRF-CEM leukemia, 48.3%; with MOLT-4 leukemia it was 46.5%; in the test on SR leukemia it was -9.26% (active); in the test on RPMI-8226 leukemia, 42.8%. Moreover, the growth in the test on OVCAR-8 ovarian was 41.4%; with OVCAR-5 ovarian it was 70.2%; with OVCAR-4 ovarian it was 60.9%; with SK-OV-3 ovarian, 27.6%; with IGROV1 ovarian it was 18.6%; in the test with OVCAR-3 ovarian it was 58.7%. The figures for the growth in the test with HS 578T breast and in the test with NCI/ADR-RES ovarian were 37.6% and 49.4%, respectively.
With `CC(C)c1nc(N(C)S(C)(=O)=O)nc(-c2ccc(F)cc2)c1/C=C/C(=O)C[C@@H](O)CC(=O)O`, the growth in the test with SK-MEL-2 melanoma is 81.1%; with EKVX NSCLC, 107%; in the test with SN12C renal, 110%; with UO-31 renal it was 93.1%; in the test on TK-10 renal, 88.4%; with ACHN renal, 108%. In addition, the growth is 98.5% in the test with CAKI-1 renal; 106% in the test with A498 renal; 102% with CCRF-CEM leukemia; 107% in the test on MOLT-4 leukemia; 105% in the test with SR leukemia; 107% in the test with RPMI-8226 leukemia. Besides, the growth was 94.2% with OVCAR-8 ovarian; 106% in the test on OVCAR-5 ovarian; 113% with OVCAR-4 ovarian; 102% in the test with SK-OV-3 ovarian; 105% in the test on IGROV1 ovarian; 111% with OVCAR-3 ovarian. The growth was 102% in the test with HS 578T breast and 107% in the test on NCI/ADR-RES ovarian.
On to `COc1cc2nc3cc([N+](=O)[O-])ccc3c(NCCCNCCO)c2cc1OC`, for which the growth in the test with SK-MEL-2 melanoma was -44.3% (active); with EKVX NSCLC it was 7.46% (active); in the test with SN12C renal it was -33.3% (active); in the test with UO-31 renal it was 48.9%; in the test with TK-10 renal, -4.55% (active); in the test with ACHN renal, 2.87% (active). In addition, the growth with CAKI-1 renal is 55.5%; with A498 renal, -80.2% (active); in the test with CCRF-CEM leukemia, 0.0749% (active); with MOLT-4 leukemia, 2.59% (active); in the test on SR leukemia it was -12.4% (active); in the test on RPMI-8226 leukemia, -1.84% (active). Besides, the growth was -28.9% (active) with OVCAR-8 ovarian; -15.2% (active) in the test on OVCAR-5 ovarian; -47.2% (active) with OVCAR-4 ovarian; -59% (active) in the test with SK-OV-3 ovarian; -29.9% (active) in the test on IGROV1 ovarian; -44.6% (active) in the test with OVCAR-3 ovarian. The results for the growth with HS 578T breast and with NCI/ADR-RES ovarian were -16.1% (active) and 93.3%, respectively.
Regarding `N#CSCc1cc(Cl)c(CSC#N)cc1Cl`, the growth in the test on SK-MEL-2 melanoma was 96.5%; in the test with EKVX NSCLC, 104%; with SN12C renal, 41.5%; with UO-31 renal it was 41.9%; in the test with TK-10 renal, 94%; in the test with ACHN renal, 45.3%. Besides, the growth is 38.3% in the test with CAKI-1 renal; 104% in the test with A498 renal; 2.13% (active) in the test with CCRF-CEM leukemia; 17.7% in the test on MOLT-4 leukemia; 10.8% with SR leukemia; 48.6% in the test on RPMI-8226 leukemia. Moreover, the growth is 94.9% with OVCAR-8 ovarian; 82.9% with OVCAR-5 ovarian; 80.5% with OVCAR-4 ovarian; 101% in the test with SK-OV-3 ovarian; 84.7% in the test on IGROV1 ovarian; 71.3% in the test with OVCAR-3 ovarian. In addition, the growth in the test with HS 578T breast is 82.3%; in the test on NCI/ADR-RES ovarian it was 84.5%.
